Hits are enriched below; roughly 6.7% of the tested compounds scored in any of these assays.
Autofluor counter: counter-screen for toxin protease inhibitors: compound fluorescence | compound autofluorescence counterscreen, microsphere flow cytometry; active compounds read high | fluorescence intensity (test concentration not listed) | hit rate 3.1% among 360,000; in the data active means fluorescence intensity above about 16000; inconclusive means no clear call, values can overlap the other calls
GDH-TPI inh: GDH-TPI coupled enzyme inhibition counter-screen; GDH-TPI coupled enzyme counterscreen, NADH absorbance; inhibition, % at 4.8 µM; hit rate 1.2% among 360,000; AID 588335; in the data active means inhibition above about 30%;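 further: 0% = DMSO wells and 100% = wells lacking the enzyme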
BoNT A protease: BoNT A light chain protease inhibition | multiplex microsphere protease substrate cleavage, flow cytometry | inhibition, % at 10 µM | hit rate 0.17% among 360,000 | AID 588499; further: plate controls were buffer without enzyme for full effect and enzyme alone for no effect
FBA Mtb inh: Mtb fructose-bisphosphate aldolase inhibition | P9WQA3 | purified M. tuberculosis FBA, fluorescence read-out | inhibition, % at 1 µM | hit rate 2.3% among 360,000 | AID 588726; in the data active means inhibition above about 27%;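 further: 0% = vehicle and 100% = reference inhibitor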
Target sequence (P9WQA3 whole entry, looked up): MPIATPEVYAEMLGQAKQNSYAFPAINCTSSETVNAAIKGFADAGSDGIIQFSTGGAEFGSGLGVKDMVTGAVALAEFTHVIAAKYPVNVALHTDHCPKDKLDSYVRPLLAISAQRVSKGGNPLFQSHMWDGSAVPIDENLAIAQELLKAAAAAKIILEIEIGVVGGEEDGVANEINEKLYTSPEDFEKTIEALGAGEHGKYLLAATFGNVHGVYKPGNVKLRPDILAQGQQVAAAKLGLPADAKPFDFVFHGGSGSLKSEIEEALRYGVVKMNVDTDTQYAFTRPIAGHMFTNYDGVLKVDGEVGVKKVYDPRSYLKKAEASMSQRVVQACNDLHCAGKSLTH
BoNT F protease: inhibitors of Botulinum neurotoxin F light chain protease; Multiplex microsphere protease cleavage assay, flow cytometry; inhibition, % at 10 µM; hit rate 0.22% among 360,000; in the data active means inhibition above about 35%, passing the limit was not always enough; inconclusive means no clear call, values can overlap the other calls; further: plate controls were buffer without enzyme for full effect and enzyme alone for no effect
Anthrax LF prot: blocks Bacillus anthracis lethal factor protease; P15917; AID 588501; multiplex microsphere protease cleavage assay, LF; hit rate 0.12% among 360,000; inhibition, % at 10 µM; further: plate controls were buffer without enzyme for full effect and enzyme alone for no effect
* marks the source's active call; other numbers are inactive results; ? = inconclusive; + = active, no number. Unless noted, no stated cut-off is given here; in the data, active means inhibition above about 30%; inconclusive means no clear call, values can overlap the other calls; inactive means below that.

SMILES	Autofluor counter	GDH-TPI inh	BoNT A protease	FBA Mtb inh	BoNT F protease	Anthrax LF prot
Cc1ccc(NC(=O)c2cccc(S(=O)(=O)N3CCCC3)c2)nc1	5584	4.8	3.1	-1.6	0.7	1.7
O=C1c2ccc3c4c(ccc(c24)C(=O)N1c1cccc(O)c1)CC3	2093	9.3	0.6	2.9	1.7	-1.0
CS(=O)(=O)N1CCN(c2ccccc2NC(=O)c2cccc3ccccc23)CC1	4531	3.1	-0.3	-3.5	14.3	-5.1
CC(=O)Nc1ccc(-c2cc(C(=O)O)c3cc4ccccc4cc3n2)cc1	3685	2.6	-0.1	24.4	-3.6	-1.2
CCc1c(C(=O)Nc2ncn(Cc3cccc(C)c3)n2)csc1C	16518*	15.5	?	0.3	-0.4	-6.2
O=[N+]([O-])c1cccc(CSc2nnc3ccccn23)c1	4331	0.3	-0.7	1.3	-3.3	-4.1
O=C1CCCc2c1[nH]c1ccc(CN3CCCCC3)cc21	23077*	10.6	0.3	18.7	-1.7	-1.6
O=C(Cn1cnc2sc(-c3ccccc3)cc2c1=O)NCc1ccccc1	9905	13.1	-0.3	2.9	-1.0	0.0
O=C(CSCC(=O)Nc1ccccc1)N/N=C/c1c(O)ccc2ccccc12	23512*	11.2	4.6	4.2	-2.3	6.4
Nc1ccc(S(=O)(=O)N2CCCC2C(=O)O)cc1 (stereo not drawn)	5844	6.0	0.5	-3.1	-11.3	4.6
O=C(Oc1ccc2ccc(=O)oc2c1)c1ccc([N+](=O)[O-])cc1	3353	-2.4	-4.9	183.0*	-5.3	0.0
CC1(C)Cc2c(sc(NC(=O)c3ccco3)c2C#N)CO1	6078	31.1*	-0.8	-0.8	-7.2	-3.4
CCc1cc2c(CN3CCN(C)CC3)cc(=O)oc2cc1O	10727	11.0	-2.0	+	-8.4	0.8
COc1ccccc1NS(=O)(=O)c1cccc(C(=O)NCC(c2ccccc2OC)N2CCCC2)c1 (stereo not drawn)	20056*	-1.4	1.0	0.6	8.1	0.3
COc1ccc(-n2c(=O)/c(=C\c3cccs3)s/c2=C(/C#N)C(=O)NCCN2CCOCC2)cc1	4352	34.1*	0.3	-4.7	-1.8	1.0
COn1c(=S)[nH]c2ccccc2c1=O	22258*	-0.5	?	0.8	1.2	-2.2
Cc1ccc(Cn2c(-n3nc(C)cc3C)nc3c2c(=O)[nH]c(=O)n3C)cc1	22348*	-4.2	2.6	5.2	3.2	-5.3
Cc1ccc(OCC(=O)NC2CC(C)(C)NC(C)(C)C2)cc1C	4568	-3.7	-0.6	0.4	-7.2	-0.7
CC1=C(CC(=O)c2ccccc2)C(=O)c2ccccc2C1=O	18823*	6.5	?	-0.1	7.0	-2.2
CN(C)CCNC(=O)c1ccc2c(c1)NC(=O)c1ccccc1S2	3912	-5.0	2.0	-0.3	0.5	2.4
Cc1noc(C)c1C(=O)N1CCN(C(=O)c2sc3cc(Cl)ccc3c2Cl)CC1	18980*	-3.7	2.4	0.2	1.3	-8.8
COc1ccc(C(=O)C[n+]2ccccc2/C=N/O)cc1	2148	13.7	0.3	-3.0	-3.4	-2.1
Fc1ccc(-n2cc(CNCCc3ccccn3)c(-c3ccccc3Cl)n2)cc1	4238	-10.7	-0.4	-0.6	-8.9	-4.9
O=C(CN1C(=O)c2cccc3cccc1c23)Nc1ccccc1C(=O)NCc1ccco1	3527	-2.6	-0.5	7.4	-5.4	-1.9
COc1cc(C(c2c(C)[nH][nH]c2=O)c2c(C)[nH][nH]c2=O)ccc1OC(C)C	2480	7.0	-0.1	-1.0	-1.3	-2.0
SMILES	Autofluor counter	GDH-TPI inh	BoNT A protease	FBA Mtb inh	BoNT F protease	Anthrax LF prot
Cc1noc(/C=C/N(C)C)c1S(=O)(=O)N1CCCC(C(=O)NCCC2=CCCCC2)C1 (stereo not drawn)	4180	46.1*	0.7	-0.6	-1.0	-3.9
O=C(NCCc1ccccc1)c1c[nH]c2ccccc2c1=O	3987	2.2	-0.3	-2.3	0.7	-2.4
O=C(Nc1ccncc1)Nc1ccc(F)cc1F	23331*	-3.1	1.1	1.5	2.4	1.1
Cc1ccc(CN2CCN(C(=O)C3CCC3)CC2)cc1	22954*	-10.6	0.6	-3.1	-2.9	-9.3
COc1cc(/C=N/NC(=S)NCCc2ccccc2)cc(OC)c1OC	3936	40.8*	-3.1	0.7	14.2	-4.0
CN(C)C(CNC(=O)c1ccc(NS(=O)(=O)c2ccc(F)cc2)cc1)c1ccco1 (stereo not drawn)	36456*	5.2	-128.2	-0.7	-186.1	-26.7

High-throughput results (PubChem BioAssay)
